Data: the supplement of paper PMC11732987, “Enantioselective OTUD7B fragment discovery through chemoproteomics screening and high-throughput optimisation” (Communications Chemistry, 2025)

Legend:
Assay in all cases: log2 ratio of Biotin-Ahx-Ub-VS probe labelling (fragment/DMSO); higher = less target engagement (more negative = stronger competition), active = hit call of the paper (q ≤ 0.05, log2 ratio ≤ -1)
Settings in all cases: compound concentration: 200 uM; treatment time: 3 h
[1] = molecular target: T1, OTUD6B (UniProt Q8N6M0)
T1 sequence (whole entry): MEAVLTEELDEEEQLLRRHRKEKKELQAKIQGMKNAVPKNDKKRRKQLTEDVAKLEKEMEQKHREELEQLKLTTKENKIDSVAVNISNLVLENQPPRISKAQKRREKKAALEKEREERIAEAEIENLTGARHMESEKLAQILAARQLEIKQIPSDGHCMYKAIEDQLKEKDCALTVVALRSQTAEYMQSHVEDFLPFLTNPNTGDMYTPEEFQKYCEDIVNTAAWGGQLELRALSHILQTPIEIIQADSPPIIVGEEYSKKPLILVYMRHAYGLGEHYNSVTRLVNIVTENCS
Outline: (§1)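 HEK293T lysate (495 µg per sample, in Tris/CHAPS/IGEPAL buffer with protease inhibitors) was treated in triplicate with fragment at 200 µM or with DMSO for 3 h. It was then treated with Biotin-Ahx-Ub-VS (0.5 µM final) for 1 h. Labelled DUBs were NeutrAvidin-enriched, digested with LysC and trypsin, and run by diaPASEF LC-MS/MS. Spectronaut label-free quantities were global-median-normalised. Values are average log2 ratios fragment/DMSO by unpaired t-test, using proteins with ≥2 unique peptides.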

[2] = molecular target: T2, OTUD7B (UniProt Q6GQQ9)
T2 sequence (whole entry): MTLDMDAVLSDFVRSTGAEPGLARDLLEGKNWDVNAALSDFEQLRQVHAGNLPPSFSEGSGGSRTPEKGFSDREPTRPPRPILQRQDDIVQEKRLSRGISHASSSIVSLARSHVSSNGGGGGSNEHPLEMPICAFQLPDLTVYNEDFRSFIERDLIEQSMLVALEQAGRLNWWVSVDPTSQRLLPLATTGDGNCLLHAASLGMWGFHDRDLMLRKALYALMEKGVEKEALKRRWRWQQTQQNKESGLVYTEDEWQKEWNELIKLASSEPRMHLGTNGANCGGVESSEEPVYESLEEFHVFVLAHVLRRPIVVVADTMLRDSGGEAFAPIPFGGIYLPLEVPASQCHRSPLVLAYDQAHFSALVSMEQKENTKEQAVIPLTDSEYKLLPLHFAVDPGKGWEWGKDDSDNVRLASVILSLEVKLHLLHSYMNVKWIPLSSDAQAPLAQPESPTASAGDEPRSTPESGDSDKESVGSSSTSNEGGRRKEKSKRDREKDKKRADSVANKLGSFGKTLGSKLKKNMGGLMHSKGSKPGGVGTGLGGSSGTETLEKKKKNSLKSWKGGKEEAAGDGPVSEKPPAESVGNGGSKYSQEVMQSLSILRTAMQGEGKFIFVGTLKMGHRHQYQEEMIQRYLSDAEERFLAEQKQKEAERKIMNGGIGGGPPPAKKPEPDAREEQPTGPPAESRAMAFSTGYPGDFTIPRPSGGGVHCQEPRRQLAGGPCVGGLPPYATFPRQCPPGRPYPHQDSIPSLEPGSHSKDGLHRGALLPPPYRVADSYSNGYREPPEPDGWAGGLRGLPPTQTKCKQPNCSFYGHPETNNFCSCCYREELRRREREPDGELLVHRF
Outline: as §1

[3] = molecular target: PRPF8 (UniProt Q6P2Q9)
Outline: as §1

[4] = molecular target: T3, PSMD7 (UniProt P51665)
T3 sequence (whole entry): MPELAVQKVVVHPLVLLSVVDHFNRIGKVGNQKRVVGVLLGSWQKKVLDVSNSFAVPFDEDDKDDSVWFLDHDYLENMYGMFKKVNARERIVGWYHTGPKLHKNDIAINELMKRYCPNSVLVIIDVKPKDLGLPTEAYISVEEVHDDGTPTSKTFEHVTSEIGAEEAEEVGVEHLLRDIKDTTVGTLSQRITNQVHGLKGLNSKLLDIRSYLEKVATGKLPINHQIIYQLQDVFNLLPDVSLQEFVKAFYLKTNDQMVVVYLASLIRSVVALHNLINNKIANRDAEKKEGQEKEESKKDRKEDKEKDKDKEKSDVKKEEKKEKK
Outline: as §1

[5] = molecular target: UCHL1 (UniProt P09936)
Outline: as §1

[6] = molecular target: T4, UCHL3 (UniProt P15374)
T4 sequence (whole entry): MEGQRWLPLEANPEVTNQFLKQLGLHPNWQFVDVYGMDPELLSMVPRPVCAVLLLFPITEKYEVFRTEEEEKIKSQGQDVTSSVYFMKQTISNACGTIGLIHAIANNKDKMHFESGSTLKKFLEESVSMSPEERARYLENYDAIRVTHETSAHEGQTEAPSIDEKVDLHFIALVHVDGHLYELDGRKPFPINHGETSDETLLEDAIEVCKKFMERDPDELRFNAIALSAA
Outline: as §1

[7] = molecular target: T5, UCHL5 (UniProt Q9Y5K5)
T5 sequence (whole entry): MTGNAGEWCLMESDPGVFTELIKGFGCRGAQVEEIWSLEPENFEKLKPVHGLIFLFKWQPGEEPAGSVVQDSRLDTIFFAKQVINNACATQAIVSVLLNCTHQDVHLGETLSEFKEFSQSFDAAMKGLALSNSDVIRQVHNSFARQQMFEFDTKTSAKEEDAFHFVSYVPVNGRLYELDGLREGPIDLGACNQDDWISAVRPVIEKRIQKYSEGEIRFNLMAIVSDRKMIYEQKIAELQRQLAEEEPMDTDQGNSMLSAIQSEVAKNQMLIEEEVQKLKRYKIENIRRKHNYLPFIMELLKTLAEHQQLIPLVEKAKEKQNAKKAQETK
Outline: as §1

[8] = molecular target: USP10 (UniProt Q14694)
Outline: as §1

[9] = molecular target: T6, USP15 (UniProt Q9Y4E8)
T6 sequence (whole entry): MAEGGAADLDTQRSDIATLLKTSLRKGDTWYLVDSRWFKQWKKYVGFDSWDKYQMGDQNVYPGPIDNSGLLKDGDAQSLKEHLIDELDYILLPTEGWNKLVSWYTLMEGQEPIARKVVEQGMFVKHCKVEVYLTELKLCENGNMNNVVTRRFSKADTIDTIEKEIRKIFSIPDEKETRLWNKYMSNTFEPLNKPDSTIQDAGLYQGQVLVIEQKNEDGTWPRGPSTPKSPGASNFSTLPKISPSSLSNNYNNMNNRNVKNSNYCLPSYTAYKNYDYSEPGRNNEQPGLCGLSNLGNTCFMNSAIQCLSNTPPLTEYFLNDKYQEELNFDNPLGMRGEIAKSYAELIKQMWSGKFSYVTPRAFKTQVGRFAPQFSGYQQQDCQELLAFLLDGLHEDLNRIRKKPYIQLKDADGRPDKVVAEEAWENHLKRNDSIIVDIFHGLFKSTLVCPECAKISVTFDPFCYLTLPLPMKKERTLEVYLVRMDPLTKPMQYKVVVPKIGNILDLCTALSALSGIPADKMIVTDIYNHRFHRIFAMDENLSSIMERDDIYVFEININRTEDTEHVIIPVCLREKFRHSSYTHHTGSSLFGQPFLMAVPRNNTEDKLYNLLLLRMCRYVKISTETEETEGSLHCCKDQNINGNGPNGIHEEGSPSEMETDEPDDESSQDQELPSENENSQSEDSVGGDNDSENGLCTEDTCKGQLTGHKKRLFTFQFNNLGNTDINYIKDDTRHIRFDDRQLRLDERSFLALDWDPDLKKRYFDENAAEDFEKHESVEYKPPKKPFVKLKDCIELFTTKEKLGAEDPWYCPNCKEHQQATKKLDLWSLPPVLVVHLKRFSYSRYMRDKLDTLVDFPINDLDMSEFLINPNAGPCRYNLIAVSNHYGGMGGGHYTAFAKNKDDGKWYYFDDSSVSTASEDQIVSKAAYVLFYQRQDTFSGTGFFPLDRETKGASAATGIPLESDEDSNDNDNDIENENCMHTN
Outline: as §1

[10] = molecular target: USP16 (UniProt Q9Y5T5)
Outline: as §1

Measured: log2 ratio of Biotin-Ahx-Ub-VS probe labelling

USP16, sequence (Q9Y5T5 whole entry, looked up): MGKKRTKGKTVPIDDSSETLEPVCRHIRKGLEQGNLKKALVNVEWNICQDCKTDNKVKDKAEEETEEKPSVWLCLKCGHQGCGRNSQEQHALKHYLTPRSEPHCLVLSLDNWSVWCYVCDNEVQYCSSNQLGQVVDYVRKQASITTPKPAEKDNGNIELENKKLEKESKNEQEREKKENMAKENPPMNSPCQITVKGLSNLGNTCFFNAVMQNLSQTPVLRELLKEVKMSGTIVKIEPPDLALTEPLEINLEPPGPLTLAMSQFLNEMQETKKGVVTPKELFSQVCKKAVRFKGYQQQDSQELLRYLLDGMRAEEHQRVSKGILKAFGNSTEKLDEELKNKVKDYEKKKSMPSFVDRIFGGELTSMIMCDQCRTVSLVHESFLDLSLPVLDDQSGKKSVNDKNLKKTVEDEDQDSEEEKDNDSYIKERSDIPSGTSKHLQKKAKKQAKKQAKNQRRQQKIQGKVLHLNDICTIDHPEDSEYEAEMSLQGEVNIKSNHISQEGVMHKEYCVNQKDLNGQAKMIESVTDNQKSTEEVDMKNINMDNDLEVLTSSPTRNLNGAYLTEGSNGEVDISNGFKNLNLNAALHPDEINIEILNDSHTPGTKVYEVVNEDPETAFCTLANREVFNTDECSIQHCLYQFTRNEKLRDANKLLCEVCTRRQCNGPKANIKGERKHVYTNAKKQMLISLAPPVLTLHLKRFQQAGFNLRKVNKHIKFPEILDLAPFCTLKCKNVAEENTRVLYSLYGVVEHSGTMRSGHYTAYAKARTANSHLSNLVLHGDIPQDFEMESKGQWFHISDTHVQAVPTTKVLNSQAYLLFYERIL
USP10, sequence (Q14694 whole entry): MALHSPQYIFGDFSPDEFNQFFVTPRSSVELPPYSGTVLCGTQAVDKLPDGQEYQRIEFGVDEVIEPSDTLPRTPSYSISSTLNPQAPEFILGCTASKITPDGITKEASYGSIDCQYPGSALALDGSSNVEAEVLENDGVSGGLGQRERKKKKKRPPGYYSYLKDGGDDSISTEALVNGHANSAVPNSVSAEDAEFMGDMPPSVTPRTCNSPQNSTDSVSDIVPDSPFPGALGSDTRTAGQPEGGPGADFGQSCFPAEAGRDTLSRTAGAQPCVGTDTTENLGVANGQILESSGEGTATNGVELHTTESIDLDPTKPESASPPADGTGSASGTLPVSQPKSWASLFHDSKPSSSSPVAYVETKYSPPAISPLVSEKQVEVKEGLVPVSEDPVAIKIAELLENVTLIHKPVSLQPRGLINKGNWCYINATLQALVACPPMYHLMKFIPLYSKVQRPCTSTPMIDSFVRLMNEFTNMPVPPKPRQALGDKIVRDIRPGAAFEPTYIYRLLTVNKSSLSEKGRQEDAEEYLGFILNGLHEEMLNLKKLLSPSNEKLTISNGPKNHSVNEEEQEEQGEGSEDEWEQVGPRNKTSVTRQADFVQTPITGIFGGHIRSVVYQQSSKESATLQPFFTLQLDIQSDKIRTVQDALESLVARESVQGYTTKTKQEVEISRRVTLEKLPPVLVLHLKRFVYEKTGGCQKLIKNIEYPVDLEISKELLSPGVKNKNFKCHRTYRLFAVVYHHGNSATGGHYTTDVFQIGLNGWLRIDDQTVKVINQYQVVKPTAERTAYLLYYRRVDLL
UCHL1, sequence (P09936 whole entry, looked up): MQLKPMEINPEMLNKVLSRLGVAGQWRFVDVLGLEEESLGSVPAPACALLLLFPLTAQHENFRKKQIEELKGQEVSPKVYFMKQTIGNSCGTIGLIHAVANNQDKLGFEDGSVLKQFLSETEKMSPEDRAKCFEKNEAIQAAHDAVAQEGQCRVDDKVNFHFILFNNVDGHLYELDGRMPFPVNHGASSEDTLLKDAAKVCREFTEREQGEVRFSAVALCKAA

Cc1cccc(C)c1NC(=O)CCl
active: [5] -1.48
inactive: [1] -0.307 | [2] -0.52 | [3] -0.0544 | [4] -0.245 | [6] 0.0922 | [7] -0.309 | [8] -0.108 | [9] -0.203 | [10] -0.0305
